Only some compounds are listed: those with a hit (about 21% of all), similar ones and a draw of the others.
ClpP mod: qHTS Assay for Activators of ClpP; Potency, µM (highest dose often 57.5 µM); ATP-dependent Clp protease proteolytic subunit (Bacillus subtilis (strain 168)), P80244; purified B. subtilis ClpP, FRET peptide cleavage, 20 min; 340,000 tested, 1.9% active; active = well fitted falling curve with a large enough effect; inconclusive = small, poorly fitted or top-dose-only effect; inactive = no such curve, though single readings can be large or run the other way; also: the source files actives as falling curves though it sought activators and does not explain the sign; nearly all actives have a fitted effect of over 65% in size
Target sequence (P80244 whole entry, looked up): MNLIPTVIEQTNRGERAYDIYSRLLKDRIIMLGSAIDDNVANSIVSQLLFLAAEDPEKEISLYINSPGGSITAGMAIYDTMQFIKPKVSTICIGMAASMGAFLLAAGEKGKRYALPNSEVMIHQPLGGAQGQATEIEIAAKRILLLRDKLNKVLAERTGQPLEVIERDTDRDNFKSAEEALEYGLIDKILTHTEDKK
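ClpP 10 microg/mL final, pH 8 Tris/KCl buffer with BSA, glycerol, Tween-20; compound pinned in; FRET-FV substrate; RT 20 min; Ex320/Em430; ΔFRET vs ADEP 5.8 microM, DMSO, no enzyme.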
IL-1B inflam inh: qHTS for Inhibitors of Inflammasome Signaling: IL-1-beta AlphaLISA Primary Screen; 360,000 tested, 4.7% active; THP-1 LPS/ATP IL-1B secretion, AlphaLISA, 16 h; active compounds read low; AID 743279, 2014; activity change, % at 57.5 µM; in the data active = activity change below about -50%; inconclusive = mostly about -30% to -49%
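Secreted IL-1B measured by AlphaLISA bead assay after 16 h compound exposure of THP-1 cells; compounds (final up to 57.5 uM) added 1 h before LPS (250 ng/mL) and ATP (1.25 mM) stimulation; lower signal means less secretion.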
DRD3 antagonist: qHTS of D3 Dopamine Receptor Antagonist: qHTS | D3R cells, DiscoveRx beta-arrestin luminescence, antagonist mode; active compounds read low | max response, negative = inhibition, % | 360,000 tested, 2.5% active; in the data active = max response below about -50%; inconclusive = no clear call, values can overlap the other calls
Target sequence (P35462 whole entry, looked up): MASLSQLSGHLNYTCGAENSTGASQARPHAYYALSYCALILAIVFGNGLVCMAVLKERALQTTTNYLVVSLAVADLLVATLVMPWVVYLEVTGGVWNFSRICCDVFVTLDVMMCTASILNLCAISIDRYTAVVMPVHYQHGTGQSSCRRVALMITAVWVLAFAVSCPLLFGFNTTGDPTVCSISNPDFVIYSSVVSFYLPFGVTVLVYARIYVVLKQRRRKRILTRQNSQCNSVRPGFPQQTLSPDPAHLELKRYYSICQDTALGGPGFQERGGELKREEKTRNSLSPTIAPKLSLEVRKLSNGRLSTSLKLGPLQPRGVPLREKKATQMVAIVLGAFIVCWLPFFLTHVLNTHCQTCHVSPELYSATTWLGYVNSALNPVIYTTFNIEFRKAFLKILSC
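Cells expressing the human receptor were seeded at 1500 cells/well, incubated overnight at 37 degrees C in 5% CO2, then exposed to library compounds with dopamine controls for 90 minutes at 37 degrees C before luminescent detection.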
TDP1 cell noCPT: qHTS for Inhibitors of human tyrosyl-DNA phosphodiesterase 1 (TDP1): qHTS in cells in absence of CPT; 420,000 tested, 15% active; Potency, µM (top dose mostly 46.2 µM), usual class: inhibitors; DT40 Tdp1-/- hTDP1 cells, no CPT, ATP luminescence, 48 h; also: nearly all actives have a fitted effect of over 55% in size
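A cellular qHTS used chicken DT40 cells lacking endogenous Tdp1 but carrying stably transfected human TDP1. Compounds were applied without camptothecin, and cell growth kinetics were judged by ATP-dependent luminescence after ≥48 hr.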
DT40 TDP1 CPT: qHTS for Inhibitors of human tyrosyl-DNA phosphodiesterase 1 (TDP1): qHTS in cells in presence of CPT | chicken DT40 Tdp1-/-;hTDP1 cells + 20 nM CPT, ATP luminescence, 48 h | Potency, µM (top dose mostly 46.2 µM), hits mostly inhibitors | 420,000 tested, 12% active; also: nearly all actives have a fitted effect of over 55% in size
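Cell growth measured by CellTiter-Glo luminescence after a minimum 48 h, 37 C compound exposure with 20 nM CPT in Tdp1-knockout DT40 cells stably expressing hTDP1, seeded 400/well; qHTS titration format.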
DRD3 agonist: qHTS of D3 Dopamine Receptor Agonist: qHTS; D(3) dopamine receptor (Homo sapiens), P35462; D3R DiscoveRx beta-arrestin cells, luminescence, 90 min; max activation, %; 410,000 tested, 0.58% active; in the data active = max activation above about 30%
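Agonist mode: compounds and dopamine controls were applied to plated cells for 90 min at 37 degrees C after an overnight attachment at 1500 cells/well. Luminescent read-out followed 30 - 60 minutes at room temperature with DiscoveRx detection reagent.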
Large screens that a line does not name were inactive. Unless noted, calls follow the shape of the dose curve; as a rule, active = well fitted inhibition curve with a large enough effect; inconclusive = small, poorly fitted or top-dose-only effect; inactive = flat fitted curve, though single readings scatter.

CCOc1ccc(NS(=O)(=O)c2cc(NC(=O)CCC(=O)c3cccs3)ccc2Cl)cc1	TDP1 cell noCPT inconclusive, DT40 TDP1 CPT 29.1µM (no result: ClpP mod)
Oc1ccc(Br)c(CN2CCN(c3ncc(Cc4ccccc4)cn3)CC2)c1	TDP1 cell noCPT inconclusive, DT40 TDP1 CPT inconclusive
CCOc1cc(C(=O)N2CCN(c3ccccc3)CC2)cc(OCC)c1OCC	TDP1 cell noCPT inconclusive, DT40 TDP1 CPT inconclusive
COC(=O)c1nnn(CC(=O)Nc2ccc(Br)c(C)c2)c1N	none (no result: IL-1B inflam inh, DRD3 antagonist)
COCCn1c(=O)cnc2cnc(N(C)C)nc21	none (no result: ClpP mod, IL-1B inflam inh, DRD3 antagonist, DRD3 agonist)
CCCNC(=O)c1nnsc1S(=O)c1ccc(Cl)cc1 (centres undefined)	IL-1B inflam inh -102, DRD3 antagonist -78, TDP1 cell noCPT 0.52µM, DT40 TDP1 CPT 0.41µM (no result: ClpP mod)
Cc1ccc(CN2C(=O)C[C@@H](NC(=O)OCC3c4ccccc4-c4ccccc43)C/C=C\C2c2ccc(C)cc2)cc1 (some centres undefined)	IL-1B inflam inh -64.8, TDP1 cell noCPT inconclusive, DT40 TDP1 CPT inconclusive
Cc1ccc(S(=O)(=O)NC(C(=O)O)c2ccccc2)cc1 (centres undefined)	none (no result: ClpP mod)
Cc1ccc(NC(=O)NCCCN2CCCC2=O)cc1C	none
COc1ccccc1-c1nc(C(=O)NCC2CCCO2)cc2c1[nH]c1ccccc12 (centres undefined)	TDP1 cell noCPT 14.6µM, DT40 TDP1 CPT 20.6µM
COc1ccc(CCNc2ncnc3sc(C(=O)N4CCCCC4)c(C)c23)cc1OC	TDP1 cell noCPT 18µM (no result: ClpP mod, IL-1B inflam inh, DRD3 antagonist, DRD3 agonist)
Cc1ccsc1C(=O)N1CCCCCC1(C)C(=O)NCC(C)C (centres undefined)	none
CCOc1ccc(NC(=O)CSc2nnc3c(n2)[nH]c2ccc(S(=O)(=O)N4CCCCC4)cc23)cc1	TDP1 cell noCPT 16µM, DT40 TDP1 CPT 13µM (no result: IL-1B inflam inh, DRD3 antagonist, DRD3 agonist)
O=C(c1ccco1)N1CCN(C(=O)N2c3ccccc3Sc3ccccc32)CC1	TDP1 cell noCPT 0.63µM, DT40 TDP1 CPT 0.23µM
CC(=O)c1cccc(S(=O)(=O)N2CCN(c3nc4cc(C)cc(C)c4cc3C#N)CC2)c1	TDP1 cell noCPT inconclusive, DT40 TDP1 CPT 15µM
CC1CN(C(=O)c2cc(-c3ccc(Cl)s3)nc3ccccc23)CC(C)O1 (centres undefined)	ClpP mod 28µM, IL-1B inflam inh -53, TDP1 cell noCPT 16µM, DT40 TDP1 CPT inconclusive
COc1ccc(OC)c(S(=O)(=O)N2CCN(CC(O)COc3ccccc3)CC2)c1 (centres undefined)	none
O=[N+]([O-])c1cc(Cl)c2cccnc2c1O	TDP1 cell noCPT 18µM, DT40 TDP1 CPT inconclusive (no result: ClpP mod)
COc1ccc2c(c1)c1c(c(=O)n(-c3ccccc3C)c(=O)n1CC(=O)Nc1c(C)cccc1C)n2C	TDP1 cell noCPT 9.2µM, DT40 TDP1 CPT 7.3µM (no result: IL-1B inflam inh, DRD3 antagonist)
O=C(CN1C(=O)c2cccnc2Oc2ccc(Cl)cc21)NCCC1=CCCCC1	DT40 TDP1 CPT inconclusive
COc1ccc2[nH]c(=O)c(CN(Cc3ccco3)C(c3nnnn3Cc3ccccc3)C(C)C)cc2c1 (centres undefined)	ClpP mod inconclusive, TDP1 cell noCPT 21µM, DT40 TDP1 CPT 18µM
O=C(OCc1cn([C@@H]2CN(C(=O)C3CCCCC3)[C@@H](c3ccccc3)C[C@H]2O)nn1)c1ccccc1	TDP1 cell noCPT inconclusive
O=C(COC(=O)c1cc(=O)c2ccccc2o1)NCc1ccc(Cl)cc1	DRD3 antagonist inconclusive
CCOC(=O)c1cc(-c2ccc(OC)cc2)nc2c1c(C)nn2CCC(N)=S	IL-1B inflam inh inconclusive, TDP1 cell noCPT inconclusive, DT40 TDP1 CPT inconclusive (no result: ClpP mod)
COc1cc(=O)n(C)c2c(OCC3OC(C)(C)OC3(C)C)cccc12 (centres undefined)	none
COc1ccc(-c2ncccc2O)cc1	ClpP mod 25µM
COC(=O)c1ccccc1NC(=O)Oc1ccc(F)cc1	ClpP mod 25µM
Cc1ccc(/C=N/N2CCN(Cc3ccccc3)CC2)cc1	TDP1 cell noCPT inconclusive (no result: ClpP mod)
Cn1c(=O)oc2cc(S(=O)(=O)NCCN3CCCCCC3)ccc21	none
Cc1cc(C)cc(N(C)S(=O)(=O)c2nnc(NC(=O)COc3ccc(C)c(C)c3)s2)c1	none (no result: IL-1B inflam inh, DRD3 antagonist)
Cc1cc(/C=C2\SC(=S)NC2=O)c(C)n1-c1ccc(O)cc1	none

High-throughput results deposited in PubChem by National Center for Advancing Translational Sciences (NCATS).
